SKKanGAS inh – S. pyogenes SKKanGAS growth inhibitors in kanamycin, primary screen, streptokinase expression inhibitor project, SKKanGAS strain, BacTiter-Glo luminescence; 6 h; inhibition, % at 7.5 µM; 300,000 compounds, 1.3% hits; AID 1662, 2009;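 active = mean replicate score, as percent of positive control median, at least 50; inconclusive = mean below 50 but one replicate at or above 50; inactive = mean and every replicate below 50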;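 note: strain carries kanamycin resistance gene driven by streptokinase promoter and grows in 40 µg/ml kanamycin; loss of luminescence reflects streptokinase promoter inhibition or plain growth inhibition; 0% = median of DMSO wells and 100% = positive control at its reference dose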
MPTP inh – mitochondrial permeability transition pore inhibitors, primary screen, biochemical, isolated mouse mitochondria, absorbance. Ca2+ swelling absorbance, 30 min. inhibition, % at 10 µM. 360,000 compounds, 1.4% hits. AID 602449, 2012;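 active = inhibition of 50% or more, scaled per plate between neutral and stimulator controls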;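 note: 0% = DMSO wells given calcium and 100% = 1 mM EGTA wells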
GRIN3A LBD mod – binders of NR3A ligand-binding domain, primary screen, biophysical, differential scanning fluorimetry, uHTS; NR3A LBD differential scanning fluorimetry, Tm shift; 0% = protein alone, 100% = glycine-bound protein; Glutamate receptor ionotropic, NMDA 3A (GRIN3A) ligand-binding domain; AID 1259313, 2017; 340,000 compounds, 2.5% hits; Tm shift relative to glycine control, % at 25 µM;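 active = melting temperature shift of at least 10% of the positive control shift, at one fixed dose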
Beta apoptosis – inhibitors of cytokine-induced beta cell apoptosis, primary screen, luminescence; INS-1E cytokine-induced death, ATP luminescence, 48 h; percent of positive-control rescue, neutral wells zero; protection from apoptosis, % (concentration not given with the values); 300,000 compounds, 0.8% hits;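 active = Every replicate reaches about 75%, or at least half do and their mean reaches it too, limit read from the data; inconclusive = At least half of replicates reach the limit but their mean does not; inactive = Under half of replicates reach the limit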;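 note: 0% = cytokine-treated negative control wells and 100% = positive control rescue; higher means more ATP so stronger rescue from cytokine killing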
Mdm2-MdmX inh – inhibitors of human Mdm2-MdmX association, primary screen, cell-based, luminescence, split luciferase, SaOS-2, uHTS. Protein Mdm4 (Homo sapiens) + E3 ubiquitin-protein ligase Mdm2 (Homo sapiens), …. 330,000 compounds, 3% hits. inhibition, % at 8 µM. SaOS-2 split-luciferase Mdm2/MdmX complementation;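 active = inhibition of at least 50% at 8 µM in the primary screen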
Target sequence (O15151 whole entry, looked up): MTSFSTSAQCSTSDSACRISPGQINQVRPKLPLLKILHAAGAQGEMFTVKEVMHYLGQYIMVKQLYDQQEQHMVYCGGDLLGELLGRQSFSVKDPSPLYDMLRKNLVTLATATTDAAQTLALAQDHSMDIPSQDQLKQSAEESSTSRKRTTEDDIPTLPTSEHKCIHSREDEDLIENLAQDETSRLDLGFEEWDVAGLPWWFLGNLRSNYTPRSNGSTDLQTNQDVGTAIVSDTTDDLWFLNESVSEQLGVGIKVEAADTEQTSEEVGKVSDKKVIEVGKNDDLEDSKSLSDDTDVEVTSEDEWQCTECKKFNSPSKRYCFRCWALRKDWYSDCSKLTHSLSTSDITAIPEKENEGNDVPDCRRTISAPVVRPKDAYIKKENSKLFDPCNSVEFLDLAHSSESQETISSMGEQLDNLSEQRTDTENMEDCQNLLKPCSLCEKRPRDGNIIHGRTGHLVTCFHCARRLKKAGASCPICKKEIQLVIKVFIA
Target sequence (Q00987 whole entry, looked up): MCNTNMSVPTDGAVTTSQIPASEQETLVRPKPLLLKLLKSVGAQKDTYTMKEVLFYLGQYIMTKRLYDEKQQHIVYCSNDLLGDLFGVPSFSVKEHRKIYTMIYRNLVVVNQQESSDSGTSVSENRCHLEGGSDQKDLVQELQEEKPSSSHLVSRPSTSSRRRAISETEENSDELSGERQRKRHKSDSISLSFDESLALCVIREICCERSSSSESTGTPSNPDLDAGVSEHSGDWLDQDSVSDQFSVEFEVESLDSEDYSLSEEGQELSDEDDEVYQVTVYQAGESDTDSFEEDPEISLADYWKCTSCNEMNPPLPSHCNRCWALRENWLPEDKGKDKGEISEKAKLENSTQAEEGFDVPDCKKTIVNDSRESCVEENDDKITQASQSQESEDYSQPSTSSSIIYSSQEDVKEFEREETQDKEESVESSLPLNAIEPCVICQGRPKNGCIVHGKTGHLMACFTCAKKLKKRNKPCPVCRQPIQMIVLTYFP
CSC inhib – cancer stem cell viability inhibitors, primary screen, luminescence; cancer stem cell-like cells viability; inhibition, % at 7.5 µM; 300,000 compounds, 1.1% hits; AID 2717, 2010; in the data active = inhibition above about 75%; inconclusive = no clear call, values can overlap the other calls; tested in HMLE shEcad cells
Mdm2-MdmX conf – Mdm2-MdmX complex disruptors, retested hits, confirmation, luminescence, single concentration; shares compounds with Mdm2-MdmX inh; Mdm2-MdmX binding, luminescent assay; inhibition, % at 8 µM; 10,000 compounds, 55% hits; AID 489028, 2010; in the data active = inhibition above about 40%
Full FLuc ctr – full-length luciferase signal inhibition, confirmation, counter-screen for Mdm2/MdmX interaction inhibitor project, cell-based, single concentration, SaOS-2. 6,200 compounds, 77% hits. SaOS-2 full-length luciferase counterscreen, luminescence. shares compounds with Mdm2-MdmX inh. inhibition, % at 8 µM. AID 504607, 2011;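 active = mean inhibition at 8 µM reaching about 37%, which flags the compound as non-specific, limit read from the data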;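 note: p53-null SaOS-2 cells with luciferase driven by a doxycycline-inducible promoter; compound on cells about two nights before reading with doxycycline added after day one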
* hit, by the source's call; ? = inconclusive; . = no result shown. A selection: hits, their analogues and other compounds. The true share with any hit is near 6.9%.

SMILES	SKKanGAS inh	MPTP inh	GRIN3A LBD mod	Beta apoptosis	Mdm2-MdmX inh	CSC inhib	Mdm2-MdmX conf	others
COc1cccc(NC(=O)CSc2nc(=O)n(Cc3ccncc3)c3c2CCCC3)c1	-10	-1	1	.	-17	-9	.
O=[N+]([O-])c1cccnc1S(=O)(=O)c1ccccc1	4	0	6	65	92*	16	65*	Full FLuc ctr=58*
COc1ccccc1OCCCCOc1ccccc1F	16	-1	3	-2	-2	0	.
Cc1cccc(/C=C2/Sc3ccc(C(=O)NCCCN4CCOCC4)cc3NC2=O)c1	8	-1	.	5	53*	115*	2
CC(=O)c1ccc(OCC(=O)NC2CCCN(Cc3ccccc3F)C2)cc1 (centres undefined)	-1	0	0	.	-3	.	.
O=c1c2c3c(sc2nc(N2CCNCC2)n1-c1cccc(Cl)c1)CCCCC3	2	.	.	5	67*	17	27
COc1ccc(/C=C/C(=O)Nc2sc(Cc3ccccc3)c(C)c2C(N)=O)cc1	-7	2	2	2	64*	9	34	Full FLuc ctr=114*
Cc1cc(C)c(NC(=O)CCCCCNC2CCCCC2)c(C)c1	-5	-2	2	-7	2	4	.
Cn1c(=O)n(C)c2cc(NC(=O)CCl)ccc21	-25	0	-1	-21	69*	-6	67*	Full FLuc ctr=46*
COc1ccc(OC)c(NC(=O)C2CCC(CNc3c(N4CCC(C)CC4)c(=O)c3=O)CC2)c1 (centres undefined)	8	0	-1	.	52*	-14	29
CCc1ccc(-c2cc(C(F)(F)F)n3nc(C(=O)Nc4cnn(Cc5ccc(C)cc5)c4)cc3n2)s1	-2	1	-21	76*	51*	48	13
COc1cccc(N2CCN(S(=O)(=O)c3ccc(-c4cnc(C5CC5)o4)cc3)CC2)c1	1	0	3	12	79*	-4	10
NC(=O)Cn1c(S(=O)(=O)Cc2ccccc2)nc2ccccc21	0	-2	0	-10	-14	-9	.
CCOc1ccc(Br)cc1C(=O)N/N=C/c1ccccn1	-6	-1	1	0	31	3	.
COc1ccc(CC(=O)Nc2cccc(-c3nnc(-c4cccc(C)c4)o3)c2)cc1OC	26	3	2	106*	93*	63	61*	Full FLuc ctr=41*
Cc1ccc(NC(=O)c2ccc(N/N=C/c3cccc(O)c3)c([N+](=O)[O-])c2)cc1	18	7	256*	63	77*	48	48*	Full FLuc ctr=76*
Cc1ccc(Cl)cc1N1CCN(C(=O)c2cc3c(=O)n(C)c4ccccc4c3n2C)CC1	17	-1	2	-2	98*	18	86*	Full FLuc ctr=67*
CCCCC(=O)N(C)c1c(CC)nc2c(OCC(=O)C(C)(C)C)cccn12	.	-1	.	.	.	.	.
O=[N+]([O-])c1ccc(NC(c2ccccc2)c2ccc3cccnc3c2O)cc1 (centres undefined)	.	4	-4	.	.	.	.
COc1ccc(C(c2nnnn2C2CCCCC2)N2CCN(C/C=C/c3ccccc3)CC2)cc1 (centres undefined)	.	0	.	.	.	.	.
CC(C)CCn1c(Sc2nc3ccccc3o2)nc2c1c(=O)[nH]c(=O)n2C	4	2	-7	-10	61*	20	46*	Full FLuc ctr=41*
CCCCN1CC(=O)N2[C@H](c3ccc(Cl)cc3)[C@@H]3C(=O)N(CC)C(=O)[C@@H]3[C@]2(C)C1=O	-3	-1	-3	-2	-10	4	.
O=C(Cc1ccc(F)cc1)Nc1nc(-c2ccc(F)cc2)cs1	5	0	-2	2	13	-5	.
CCn1cc([N+](=O)[O-])c(C(=O)Nc2nc(-c3ccc(C)cc3)c(C)s2)n1	22	-1	-1	-19	55*	102*	32
Cc1c(Cc2ccc3c(c2)OCO3)sc(NC(=O)c2ccc3ccccc3c2)c1C(N)=O	5	1	-1	27	80*	30	-11
SMILES	SKKanGAS inh	MPTP inh	GRIN3A LBD mod	Beta apoptosis	Mdm2-MdmX inh	CSC inhib	Mdm2-MdmX conf	others
CC(=O)c1ccccc1-c1csc2ncnc(Sc3nnnn3C)c12	.	-1	0	-35	32	24	.
CCOc1ccc(-n2cc(-c3ccccc3)c3c(N4CCOCC4)ncnc32)cc1	28	-1	-3	14	74*	104*	65*	Full FLuc ctr=83*
Oc1ccc(/C=N/Nc2ccc(C(F)(F)F)cn2)c(O)c1	8	2	.	73	64*	102*	36	Full FLuc ctr=56*
COc1ccc(NC(=O)c2ccccc2NC(=O)CSc2ccc(Cl)cc2)cc1	-7	1	1	4	84*	-6	43*	Full FLuc ctr=71*
Nc1nnc(CC(=O)N/N=C/c2cccc([N+](=O)[O-])c2)s1	-1	6	-1	-5	2	-8	.
Cc1onc(-c2ccccc2)c1C(=O)NC(=S)NNC(=O)c1ccc(O)cc1O	80*	-3	5	91*	59*	34	43*	Full FLuc ctr=71*
COc1ccc(S(=O)(=O)N(C)C)cc1NC(=O)c1ccc2c(c1)NC(=O)C(C)S2 (centres undefined)	.	-1	-1	2	7	-5	.
Cc1ccc(C)c(OCCCNCc2ccccc2)c1	2	4	-1	.	18	2	.
Cc1ccc2[nH]c(CSc3ccccc3)cc(=O)c2c1	7	-1	-4	-4	17	8	.
CS(=O)(=O)c1cnc(-c2ccccc2)nc1Sc1ccc(F)cc1	-7	1	-5	.	14	.	.
CC(C)Cc1nc(SCC(=O)N2CCCCC2)c2c(=O)n(C)c(=O)n(C)c2n1	-2	-2	1	1	8	-4	.
CCCCCC(=O)NC(=S)Nc1ccc(Cl)cn1	-6	10	1	-5	-1	-10	.
CCOc1cc(C=NN=C2c3ccccc3-c3ccccc32)ccc1O	.	4	2	.	.	.	.

Compound activity from PubChem BioAssay.
